A selection: hits, their analogues and other compounds. The true share with any hit is near 8.5%.
ALDH1A1 block = qHTS Assay for Inhibitors of Aldehyde Dehydrogenase 1 (ALDH1A1). Aldehyde dehydrogenase 1A1 (Homo sapiens), P00352. Purified ALDH1A1, NADH fluorescence, propionaldehyde substrate. Potency, µM (highest dose often 75.3 µM), hits mostly inhibitors. hit rate 7.3% among 220,000
Target sequence (P00352 whole entry, looked up): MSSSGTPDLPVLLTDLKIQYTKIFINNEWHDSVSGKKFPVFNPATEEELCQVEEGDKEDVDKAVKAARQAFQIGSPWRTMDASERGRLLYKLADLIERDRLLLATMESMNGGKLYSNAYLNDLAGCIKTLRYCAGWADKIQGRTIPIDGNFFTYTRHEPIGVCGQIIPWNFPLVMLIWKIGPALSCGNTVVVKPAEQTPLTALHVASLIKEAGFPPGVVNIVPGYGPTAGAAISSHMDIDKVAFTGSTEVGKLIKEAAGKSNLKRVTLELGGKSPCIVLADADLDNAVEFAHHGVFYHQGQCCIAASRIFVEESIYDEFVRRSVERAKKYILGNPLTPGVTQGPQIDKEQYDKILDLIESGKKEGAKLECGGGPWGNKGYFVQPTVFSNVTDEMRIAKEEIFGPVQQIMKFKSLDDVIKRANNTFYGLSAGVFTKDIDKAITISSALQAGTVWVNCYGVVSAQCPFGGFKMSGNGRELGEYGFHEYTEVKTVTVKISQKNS
Coupling enz = qHTS Assay for Inhibitors of Fructose-1,6-bisphosphate Aldolase from Giardia Lamblia: Coupling assay counterscreen; coupling enzyme system counterscreen, AmpLite Red fluorescence; activity change, negative = inhibition, % at 58.2 µM, hits read low; hit rate 0.67% among 290,000; in the data active = activity change below about -30%
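Counterscreen lacking aldolase: glyceraldehyde-3-phosphate coupling-enzyme reagent preincubated 10 min at RT with compound (at 57.5 uM final), then substrate/coupling system with AmpLite Red added; fluorescence read at 525/598 nm after 20 min RT.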
NPSR antag = qHTS Assay for Antagonists of the Neuropeptide S Receptor: cAMP Signal Transduction. Q6W5P4. CHO-NPSR cells, cAMP TR-FRET, antagonist mode. Potency, µM (doses to about 38.3 µM), actives largely listed as inhibitors. hit rate 1% among 220,000; active = well fitted curve in the direction sought with a large enough effect; inconclusive = small, poorly fitted or top-dose-only effect, or another doubt; inactive = no such curve, though single readings can be large; an effect the other way counts as inactive or inconclusive; also: nearly all actives have a fitted effect of over 50% in size
Sfp inh = qHTS Assay for Inhibitors of Bacillus subtilis Sfp phosphopantetheinyl transferase (PPTase). 4'-phosphopantetheinyl transferase ffp (Bacillus subtilis), Q9F4F7. Biochemical Sfp PPTase activity, qHTS. Potency, µM, hits mostly inhibitors. hit rate 3.5% among 310,000; active = well fitted curve in the direction sought with a large enough effect; inconclusive = small, poorly fitted or top-dose-only effect, or another doubt; inactive = no such curve, though single readings can be large; an effect the other way counts as inactive or inconclusive;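 also: the enzyme is Sfp with the accession as filed and its product quenches rhodamine fluorescence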
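After 15 min at room temperature with compound, 15 nM Sfp received 5 uM rhodamine-CoA plus 12.5 uM BHQ-2-ybbR (50 mM Hepes pH 7.6, 10 mM MgCl2). Rate came from the fluorescence difference over 30 min, ex 525/em 598 nm.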
KDM4E inh = qHTS Assay for Inhibitors of Human Jumonji Domain Containing 2E (JMJD2E) | Lysine-specific demethylase 4E (Homo sapiens), B2RXH2 | JMJD2E catalytic domain, FDH-coupled NADH fluorescence (FDH is formaldehyde dehydrogenase) | Potency, µM (highest dose often 57.1 µM), most hits filed as inhibitors | hit rate 1.6% among 230,000; also: nearly all actives have a fitted effect of over 50% in size
RGS12 GoLoco inh = qHTS Assay for Inhibitors of RGS12 GoLoco Motif Activity (Red Fluorophore); Guanine nucleotide-binding protein G(i) subunit alpha-1 (Homo sapiens), P63096; Gai1:RGS12 GoLoco peptide FP, rhodamine, 10 min; Potency, µM (highest dose often 61.6 µM), most hits filed as inhibitors; hit rate 0.44% among 230,000; AID 880, 2007; active = well fitted inhibition curve with a large enough effect, not every such curve was filed as active; inactive = no such curve, though single readings can be large or run the other way; also: nearly all actives have a fitted effect of over 30% in size
A number is an active result; . = inactive; ? = inconclusive; / = not tested or not shown; [ ] = another dose, or the depositor's remark. Unless noted, calls follow the shape of the dose curve; as a rule, active = well fitted inhibition curve with a large enough effect (not every such curve was filed as active); inconclusive = small, poorly fitted or top-dose-only effect, or another doubt; inactive = no such curve, though single readings can be large or run the other way.

SMILES	ALDH1A1 block	Coupling enz	NPSR antag	Sfp inh	KDM4E inh	RGS12 GoLoco inh
COc1ccccc1C(=O)N1CCN(C2CCN(Cc3ccccc3)CC2)CC1	?	.	.	.	?	.
CC(C)CNC(=S)NNC(=O)c1csc2c1CCC(C)C2 (stereo not given)	.	.	.	.	.	.
Cc1cc(C(=O)Nc2ccc(N3CCOCC3)cc2)c2ccccc2n1	.	.	.	.	.	.
COc1ccc(Nc2cc(Nc3ccccc3)ncn2)cc1	/	.	/	.	/	/
CCC(c1nnnn1Cc1ccco1)N(CCN1CCOCC1)Cc1cc2cc(C)ccc2[nH]c1=O (stereo not given)	?	.	.	44.7µM	?	.
COc1cc(OC)cc(C(=O)c2c(C)c(C#N)c3ccccn23)c1	/	.	/	.	/	/
COc1ccc(NCC(=O)Nc2ccc(C#N)cc2)cc1Cl	10µM	.	.	.	.	.
CCOc1ccc2nc(/N=C/c3c(C)[nH]n(-c4ccc(C)cc4)c3=O)sc2c1	.	.	.	.	.	.
FC(F)(F)c1ccc2c(c1)[nH]c(=S)n2C1CC1	?	.	.	?	.	.
COc1ccc(CC2(CO)CCN(Cc3cccnc3)CC2)cc1	.	.	.	8.91µM	.	.
Cc1cc(C(=O)CN2C(=O)NC(CC(C)C)C2=O)c(C)n1-c1ccccc1F (stereo not given)	6.31µM	.	.	.	.	.
Cc1cc(C(=O)Nc2sc3c(c2C#N)CCCC3)no1	11.2µM	.	.	20µM	.	.
O=[N+]([O-])c1ccc(N2CCN(CC3CCCCC3)CC2)cc1	/	.	/	.	/	/
Cc1cc(C)nc(/N=C(\N)Nc2ccc(OCCC(C)C)cc2)n1	/	.	/	.	/	/
CO/N=C(/C)CCC(=O)OC[C@@H]1O[C@H](c2ccccc2)C=C[C@@H]1Oc1ccc(OC)cc1	.[13.5 µM]	.	/	.	/	/
O=C(O)c1ccc(Cc2ccccc2C(=O)O)cc1	.[13.5 µM]	/	/	/	/	.[14.2 µM]
COC(=O)CSc1nc2cc(OC)ccc2n1C	/	.	.[7.67 µM]	.	.	.
CCCNC(=O)NC(=O)COC(=O)c1ccc(S(=O)(=O)N(C)c2ccccc2OC)cc1	13µM	.	.	.	.	.
COc1ccc(C(C)=O)cc1COC(=O)c1cccnc1SC	10µM	.	.	.	.	.
Cc1ccc(CCC(=O)Nc2nccs2)o1	?	.	.	79µM	.	.
CCNC(=O)CSc1nnc(-c2cc(-c3ccc(Cl)cc3)nc3ccccc23)o1	.	.	.	.	.	.
O=C(CN1CCN(C2CCCCC2)CC1)NCCC1=CCCCC1	.	.	.	79µM	?	.
CC(=O)N1CCN(Cc2nc3cc(NC(=O)c4ccc(F)cc4)ccc3n2C)CC1	.	.	.	.	.	.
O=C1CCC(=O)N(O)CCCCCNC(=O)CCC(=O)N(O)CCCCNC(=O)CCC(=O)N(O)CCCCCN1	/	.	.	?	4.5µM	.
CC1=C2[C@@H]([C@H](C)CC[C@H]2/C=C(\C)C(=O)O)[C@H](O)C1	?	/	/	/	/	.
O=C(C1=COCCO1)N1CCN(C(c2ccccc2)c2ccccc2)CC1	8.9µM	.	.	.	.	.
COc1cc(C(=O)NCCC(=O)NC(C)C)cc(OC)c1OC	.	.	.	.	.	.
Cc1cc(C(c2nnnn2Cc2ccccc2)N2CCOCC2)c(C)n1-c1ccc2c(c1)OCO2 (stereo not given)	13µM	.	.	28µM	?	.
